Results from PubChem BioAssay AID597 (National Center for Advancing Translational Sciences (NCATS), 2007).
Screen size: about 68,000 compounds; about 60 (0.09%) were called active. Calls come from the whole dose curve; as a rule, active = well fitted curve in the direction sought with a large enough effect; inconclusive = small, poorly fitted or top-dose-only effect; inactive = flat fitted curve, though single readings scatter. Only a sample is shown. Where a SMILES comes first, the peptide text is derived from it. The star is where a group is joined. Bz = O=C(c1ccccc1)*

assay: qHTS Assay for Epigenetic Modulators; details: mouse C127i GFP locus derepression, cytometry, 30 h; series mostly up to 46.1 µM; GFP derepression (activation): at the top concentration; note: % of control where 0% means no effect
From the text: NIH Molecular Libraries Screening Centers Network [MLSCN] NIH Chemical Genomics Center [NCGC] MLSCN Grant: 1 X01 MH079860-01 Assay Provider: Elisabeth D. Martinez, University of Texas SW Medical Center NCGC Assay Overview: The Locus Derepression assay detects the derepression of a GFP reporter that is stably integrated in a region of the genome of murine c127i mammary cells that is presumably silenced. GFP transcription in this construct is controlled by a CMV promoter, which normally is strong and constitutively active. However, this line was selected for lack of constitutive expression of the GFP protein. GFP production can be induced by incubating the cells with histone deacetylase or DNA methyltransferase inhibitors. Compounds that cause derepression of the locus to express GFP are identified by enumerating GFP positive cells using a laser-scanning microplate cytometer. For further details of this screen and follow-up characterization, see R.L. Johnson, W. Huang, A. Jadhav, C.P. Austin, J. Inglese, E.D. Martinez, A Quantitative High-Throughput Screen Identifies Potential Epigenetic Modulators of Gene Expression, Analytical Biochemistry (2008) 375(2):237-48.
NCGC Assay Protocol Summary: Two hundred and fifty cells in 5 uL per well were dispensed into black, clear-bottom 1536-well plates. Twenty-three nL compound was transferred to the assay plate and cells were incubated 30 hours at 37 C. Medium was removed, cells were washed two times with PBS, and GFP-positive cells were enumerated as fluorescent objects between the sizes of 20 to 120 um width and depth using an Acumen Explorer. Keywords: NIH Roadmap, MLSCN, MLI, MLSMR, qHTS, NCGC, qHTS, HDAC, DNMT, HAT, DNA methyltransferases, histone acetyl transferases, histone deacetylases

| Compound | GFP derepression (activation) |
| --- | --- |
| CCCNS(=O)(=O)c1ccc(CCC(=O)NCc2cccnc2)cc1 | 1.9% (inactive) |
| Cc1nc2ccc(S(=O)(=O)NCC(=O)NCCN3CCCCC3C)cc2s1 (centres undefined) | 2% (inactive) |
| N#Cc1cccc(-c2nc3cnc(N4CCNCC4)nc3n(C3CC3)c2=O)c1 | -5% [at 9.22 µM] (inactive) |
| COc1ccc(C2OC(=O)CC2C(=O)NC(C)C)cc1 (centres undefined) | 4.2% (inactive) |
| O=C(NCC12CC3CC(C1)CC(CNC(=O)N1CCCC1)(C3)C2)N1CCCC1 | -1.1% (inactive) |
| C[C@]1(O)CC[C@H]2[C@H]3CC=C4N5CCN=C5CC[C@@]4(C)[C@H]3CC[C@@]21C | -3.4% [at 9.22 µM] (inactive) |
| COCCn1c(=O)c(C)nc2cnc(N(C)C)nc21 | 2.3% [at 9.22 µM] (inactive) |
| CN1CCCc2cc(C#N)c(=O)[nH]c21 | -1.5% (inactive) |
| CCCc1[nH]nc2c1C(c1ccc(OC(=O)c3ccco3)cc1)C(C#N)=C(N)O2 (centres undefined) | -1.3% (inactive) |
| CCCCOc1ccc(-c2nnc(-c3ccco3)o2)cc1 | 1% (inactive) |
| CC(C)NC(=O)N1CC[C@@]2(CCCN(C(=O)c3cccn3C)C2)C1 | 2.2% [at 9.22 µM] (inactive) |
| O=S(=O)(NCc1ccc2c(c1)OCO2)c1cccc2nsnc12 | -3.2% (inactive) |
| COc1ccc(CNC(=O)c2c(C)cc(=O)oc2C)cc1OC | 0% [at 20.6 µM] (inactive) |
| Cc1cccc(CC(=O)Nc2c3c(nn2-c2cccc(Cl)c2)CS(=O)C3)c1 (centres undefined) | 0% (inactive) |
| Cc1nn(C)c(C)c1S(=O)(=O)N1CCc2ccccc21 | 0% (inactive) |
| Cc1nc2cnc(N3CCNCC3)nc2n(CCc2ccccc2)c1=O | 8.1% [at 9.22 µM] (inactive) |
| Clc1ccc(C(c2ccc(Cl)cc2)n2cc[n+](C[C@@H](OCc3ccc(Cl)cc3Cl)c3ccc(Cl)cc3Cl)c2)cc1 | -1.1% (inactive) |
| C=CCSC1=C(C#N)C(c2cc(Br)c(O)c(OC)c2)CC(=O)N1 (centres undefined) | -3.4% (inactive) |
| CN(C)CCSS(=O)(=O)O | 0.1% [at 9.22 µM] (inactive) |
| CC(NC(=O)CSc1nc2c(cc1C#N)CN(C)CC2)c1ccccc1 (centres undefined) | 2.2% [at 20.6 µM] (inactive) |
| CCNC(=O)CN(c1ccc(C)cc1)S(=O)(=O)c1ccc(SC)cc1 | -1.5% (inactive) |
| CC(=O)c1sc2nc(SCC(=O)N3CCCCC3)[nH]c(=O)c2c1C | 4.5% (inactive) |
| Cn1cccc1C1(C(F)(F)F)NCCNC1=O (centres undefined) | 2.1% (inactive) |
| CCOC(=O)N1CCN(C(=O)c2nn(-c3ccc(C)cc3)c(=O)c3c2c2ccccc2n3C)CC1 | 5% (inactive) |
| COc1ccccc1CNC(=O)CCCNS(=O)(=O)c1cccc2nsnc12 | 1.8% (inactive) |

| Compound | GFP derepression (activation) |
| --- | --- |
| O=C(c1ccc(O)cc1)c1ccc(C(=O)O)c(C(=O)O)c1 | 2.1% (inactive) |
| CCOC(=O)CNC(=O)CSc1nnnn1-c1cc(C)ccc1C | 0% (inactive) |
| COc1ccc(S(=O)(=O)Nc2c(C)n(C)n(-c3ccccc3)c2=O)cc1 | 2% (inactive) |
| COc1ccc(C(C(O)C(=O)c2c[nH]c3ccccc23)N2CCN(c3ccccc3)CC2)cc1 (centres undefined) | -2.9% (inactive) |
| Cn1c(=O)[nH]c(=O)c2c1nc(N(CCO)Cc1ccccc1)n2Cc1ccccc1Cl | -6.5% [at 20.6 µM] (inactive) |
| Cn1c(=O)cc(SCC(=O)N2CCN(C(=O)c3ccco3)CC2)c2ccccc21 | -2% (inactive) |
| COc1ccc(OC)c(CNC(=O)C2CCCN(c3nc4ccccc4o3)C2)c1 (centres undefined) | 2.1% (inactive) |
| Cn1cc(-c2nc3cnc(N4CCNCC4)nc3n(CCC#N)c2=O)c2ccccc21 | 7.6% [at 9.22 µM] (inactive) |
| CCOCCc1c(O)nc(SCC(=O)NCc2ccco2)[nH]c1=O | 0.3% (inactive) |
| N#CC(C(N)=O)=C1CCC2(CC1)OCCCCO2 | -1% (inactive) |
| COC(=O)c1ccc(C2NC(=O)NC(C)=C2C(=O)N(C)C)cc1 (centres undefined) | -1.1% (inactive) |
| CCn1c2c(c3ccc(OC)cc31)CCCC2=O | 0% (inactive) |
| COc1ccc(S(=O)(=O)NC(CC(=O)NCc2ccccc2OC)c2ccco2)cc1 (centres undefined) | -1% (inactive) |
| O=C(NC(Cc1ccccc1)C(=O)N1CCCC1C(=O)O)c1ccccc1 (stereo not drawn) (Bz-Phe-Pro-OH; configuration not given here) | 3.4% (inactive) |
| Cc1nc2cnc(Oc3cccc(Cl)c3)nc2n(C2CC2)c1=O | -2.7% [at 9.22 µM] (inactive) |
| C[C@H]1O[C@@H](CC(=O)O)Cc2c1c(O)c1c(O)cc(-c3cc(=O)c4c(=O)c5c(c(=O)c=4c3=O)C[C@H](CC(=O)O)O[C@@H]5C)c(O)c1c2O | 10.3% [at 9.22 µM] (inactive) |
| CNc1cc(-c2c(C)noc2C)ncn1 | 0% [at 9.22 µM] (inactive) |
| O=C(c1c(Cl)nc2sccn12)N1CCCc2ccccc21 | 4.2% (inactive) |
| Cc1ccc2[nH]c(=O)c(-c3nc4c(C)cccn4c3NCc3ccco3)cc2c1 | -0.1% (inactive) |
| COc1ccc(CNc2ncncc2-c2ccccc2C)c(OC)c1 | 0% [at 9.22 µM] (inactive) |
| CCOC(=O)c1[nH]c2ccccc2c1N=C(C)N(CC)CC | 0% [at 20.6 µM] (inactive) |
| Fc1ccc(Cn2nnnc2C(c2cccs2)N2CCCCCC2)cc1 (centres undefined) | 1.3% (inactive) |
| COc1ccc2[nH]c(=O)c(CN(CC3CCCO3)C(=O)Nc3ccccc3)cc2c1 (centres undefined) | 3.4% (inactive) |
| COc1ccc2[nH]cc(CCNc3ncnc4ccc(-c5ccccc5CN(C)C)cc34)c2c1 | -5.2% [at 9.22 µM] (inactive) |
